“And” between values parts separate entries of the source, which are not always exact repeats. Equal values may be shown once. The source made the active and inactive calls.
What was measured:
[1] = tested on: XIP peptide (Xip251-270) binding; test: small-molecule binders of XIP peptide, primary screen, biochemical, small-molecule microarray, fluorescence 635/667 nm, 0.1 µg/mL protein (AID 1182); details: fluorescent protein binding, 635 nm, higher = more signal, called active from +8 up or from −8 down
XIP peptide (Xip251-270) = test: small-molecule binders of XIP peptide, primary screen, biochemical, small-molecule microarray, fluorescence 635/667 nm, 0.5 µg/mL protein (AID 1183); details: small-molecule microarray binding, fluorescence 635 nm; higher = more signal
[2] = Plasmodium falciparum growth inhibition, primary screen, strain 3D7, DAPI fluorescence, 100 nL (AID 1184);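 further: parasites grown inside human red blood cells in medium with human serum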; details: P. falciparum 3D7 growth, 3 d, higher = more signal
[3] = molecular target: Homeobox protein Hox-A13 (Mus musculus) (UniProt Q62424); test: inhibitors of HoxA13-DNA binding, primary screen, biochemical, fluorescence polarization, labeled oligonucleotide (AID 1185); details: 15 min, higher = more signal, called active from +8 up or from −8 down
Homeobox protein Hox-A13 (Mus musculus), sequence (Q62424 whole entry, looked up): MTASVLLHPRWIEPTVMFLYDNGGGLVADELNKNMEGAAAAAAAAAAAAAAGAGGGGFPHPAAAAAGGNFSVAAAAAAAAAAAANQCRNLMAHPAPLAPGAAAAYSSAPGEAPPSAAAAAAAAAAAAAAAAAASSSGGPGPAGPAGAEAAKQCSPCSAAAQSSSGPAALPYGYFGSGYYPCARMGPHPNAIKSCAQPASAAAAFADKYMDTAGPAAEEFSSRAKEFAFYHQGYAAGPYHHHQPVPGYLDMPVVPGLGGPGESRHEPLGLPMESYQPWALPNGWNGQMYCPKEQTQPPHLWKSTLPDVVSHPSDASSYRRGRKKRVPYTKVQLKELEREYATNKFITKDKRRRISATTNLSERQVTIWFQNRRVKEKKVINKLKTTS

| Compound | composite z-score [1] | composite z-score (XIP peptide (Xip251-270)) | z-score [2] | z-score [3] |
| --- | --- | --- | --- | --- |
| COc1ccc(COC(=O)NN=C2C[C@@H](O)[C@@H](O)[C@@H]3[C@@H]4C(=O)N(C(C)(C)C)C(=O)[C@@H]4CC[C@H]23)cc1 | 2.23 (inactive) | 0.801 | 0.189 | 0.471 (inactive) |
| COC(=O)C1=C(C)N(Cc2ccccc2)C2=C(C(C)=O)[C@H](c3ccccc3)[C@@](O)(C(=O)OC)C(=O)N2[C@@H]1c1ccccc1 | 0.284 (inactive) and -0.864 (inactive) | 0.727 and -1.64 | 0.512 and -0.515 | -4.62 (inactive) and 0.136 (inactive) |
| CO[C@H]1COC(=O)CC=C[C@H](C)[C@H](OC)COC(=O)[C@@H](C)COC(=O)CC=C[C@@H]1C | -0.205 (inactive) and 0.308 (inactive) | 0.602 and -0.337 | 0.298 and 0.795 | 0.397 (inactive) and 0.774 (inactive) |
| COC(=O)C1=C(C)N(Cc2ccccc2)[C@]23O[C@](C(=O)OC)(C(=O)N2[C@@H]1c1ccccc1)[C@@H](C(=O)OC)[C@H]3C(=O)OC | 1.4 (inactive) and -0.409 (inactive) | -0.0215 and 0.118 | -0.0831 and 0.255 | -4.02 (inactive) and -0.38 (inactive) |
| CCCNC(=O)OC[C@H]1O[C@H](CCON=C(C)CCN2CCc3nc(-c4ccccc4)c(-c4ccccc4)cc3C2)C=C[C@@H]1Oc1ccc(OC)cc1 | -0.377 (inactive) | 0.201 | -0.821 | -2.84 (inactive) |
| COc1ccc(-c2ccc3c(n2)CCCN3CC(O)CN2CCCc3nc(-c4ccc(Br)cc4)ccc32)cc1 (configuration not stated) | 0.947 (inactive) and 1.14 (inactive) | 0.717 and 0.257 | -0.309 and 0.613 | -3.36 (inactive) and -1.95 (inactive) |
| CON(C)C(=O)c1nnc2c3ccccc3n(S(=O)(=O)c3ccc(C)cc3)c2n1 | 0.41 (inactive) and 0.536 (inactive) | 0.632 and 0.305 | -0.248 and -0.675 | -5.36 (inactive) and -5.11 (inactive) |
| CCCC[C@@H]1CN2[C@H](c3ccc(Br)cc3)[C@@H](C)CC[C@H]2C(=O)O1 | 0.744 (inactive) and -0.433 (inactive) | -0.322 and -0.118 | -0.0735 and 0.113 | -1.48 (inactive) and -3.43 (inactive) |
| Cc1ccc(S(=O)(=O)N[C@H]2COC(=O)[C@@H](C)COC(=O)[C@H](C)NC(=O)CC=C[C@H]2C)cc1 | 0.0287 (inactive) | -0.188 | -0.208 | -0.0362 (inactive) |
| C[C@@H]1CC[C@H]2C(=O)NC[C@@H](O)CN2[C@H]1c1ccc(Br)cc1 | 0.21 (inactive) and 0.567 (inactive) | 0.22 and 0.889 | -0.601 and 0.863 | -2.22 (inactive) and -1.74 (inactive) |
| O=C(NN=C1C[C@@H](O)[C@@H](O)[C@@H]2[C@@H]3C(=O)N(Cc4ccc5c(c4)OCO5)C(=O)[C@@H]3CC[C@H]12)OCc1ccccc1 | 0.974 (inactive) | 0.222 | 0.228 | 0.0311 (inactive) |
| COc1ccc(O[C@H]2C=C[C@@H](c3ccccc3)O[C@@H]2COC(=O)CCC(C)=NO[C@H](C)c2cn([C@H](CO)Cc3ccccc3)nn2)cc1 | 0.31 (inactive) and 0.164 (inactive) | 0.238 and 0.548 | -1.46 and -1.1 | -5.26 (inactive) and -4.59 (inactive) |
| CCN1C(=O)[C@H]2[C@H]3[C@H](O)[C@H](O)CC(=NNC(=O)OCc4ccc(OC)cc4)[C@H]3CC[C@H]2C1=O | 0.0568 (inactive) | 0.267 | 0.38 | 0.429 (inactive) |
| COC(=O)C1=C(C)N(Cc2ccccc2)C2=C3C(=O)N(c4ccccc4)C(=O)[C@@H]3[C@@](O)(C(=O)OC)C(=O)N2[C@@H]1c1ccccc1 | 0.357 (inactive) and 0.908 (inactive) | 0.673 and 0.243 | -0.441 and 0.347 | -3.12 (inactive) and -0.385 (inactive) |
| C[C@@H]1CC[C@H]2C(=O)N3[C@@H](CC[C@@H](C)[C@@H]3c3ccc(-c4ccco4)cc3)C(=O)N2[C@H]1c1ccc(-c2ccco2)cc1 | 1.47 (inactive) | 0.827 and 0.789 | 0.376 and 0.75 | -1.46 (inactive) and 0.517 (inactive) |
| CO[C@@H]1C=CCC(=O)N2CCC[C@H]2C(=O)OC[C@H](C)C(=O)OC[C@H]1C | 0.28 (inactive) | 0.612 | 0.471 | -0.499 (inactive) |
| CCOC(=O)CCN1C(=O)[C@H]2[C@H]3[C@H](O)[C@H](O)CC(=NNC(=O)OCC)[C@@H]3CC[C@H]2C1=O | 0.872 (inactive) | 0.466 | 2.07 | 0.0438 (inactive) |
| CCN1C(=O)[C@H]2[C@H]3[C@H](O)[C@H](O)CC(=NOC)[C@@H]3CC[C@H]2C1=O | -0.397 (inactive) | 0.774 | 0.638 | 1.98 (inactive) |
| CCN1C(=O)[C@H]2[C@H]3[C@H](O)[C@H](O)CC(=NOC[C@@H](O)COCc4ccco4)[C@@H]3CC[C@H]2C1=O | -0.24 (inactive) and 1.01 (inactive) | 0.232 and 0.595 | 0.0479 and -0.919 | -0.849 (inactive) and -2.85 (inactive) |

| Compound | composite z-score [1] | composite z-score (XIP peptide (Xip251-270)) | z-score [2] | z-score [3] |
| --- | --- | --- | --- | --- |
| COC(=O)[C@H](C)NC(=O)CCC1CC(OC(=O)NCCc2ccc(F)cc2)CC2(CCCC(COC(=O)NCCCN3CCCC3=O)O2)O1 (some centres not stated) | 0.348 (inactive) | 0.683 | -1.9 | -4.1 (inactive) |
| COC(=O)C1=C(C)N(Cc2ccccc2)[C@]23O[C@](C(=O)OC)(C(=O)N2[C@@H]1c1ccccc1)[C@@H](c1ccccc1)[C@@H]3C(=O)c1ccccc1 | 0.114 (inactive) and 0.416 (inactive) | -0.0935 and 0.0333 | -0.362 and 0.318 | -0.11 (inactive) and -0.0833 (inactive) |
| COC(=O)C1=C(C)N(Cc2ccccc2)C2=C3C(=O)CCC[C@@H]3[C@@](O)(C(=O)OC)C(=O)N2[C@@H]1c1ccccc1 | 0.995 (inactive) and 0.0397 (inactive) | 0.135 and -0.554 | 0.0894 and 0.169 | -0.77 (inactive) and -1.47 (inactive) |
| O=c1n(-c2ccccc2)c(=O)n2n1CC[C@@H]1C(=NOC[C@@H](O)COCc3ccco3)[C@H]3O[C@H]3[C@@H](O)[C@@H]12 | 0.0643 (inactive) and 0.158 (inactive) | 0.0433 and -0.0465 | -1.77 and -0.681 | -0.683 (inactive) and -1.44 (inactive) |
| CCCNC(=O)OC[C@H]1O[C@H](CCON=C(C)CCC(=O)OC[C@H]2O[C@H](C#Cc3ccccc3)C=C[C@@H]2Oc2ccc(C)cc2)C=C[C@@H]1Oc1ccc(OC)cc1 | -0.238 (inactive) | -0.439 | -2.1 | -0.983 (inactive) |
| CO[C@@H]1COC(=O)CC=C[C@H](C)[C@@H](NS(=O)(=O)c2ccc(C)cc2)COC(=O)CC=C[C@@H]1C | 1.11 (inactive) and 0.147 (inactive) | 0.77 and 0.481 | 0.707 and -0.283 | -1.05 (inactive) and -2.69 (inactive) |
| CCOC(=O)[C@H](Cc1ccccc1)NC(=O)CCC1CC(OC(=O)NCc2cccc3ccccc23)CC2(CCCC(COC(=O)NCCCN3CCCC3=O)O2)O1 (some centres not stated) | 0.684 (inactive) | 0.351 | -1.63 | -4.68 (inactive) |
| CC(C)CCN1CCc2nc(-c3ccccc3)c3c(c2C1)CO[C@@H](C)C3 | 0.105 (inactive) | 0.563 | 1.77 | -3.47 (inactive) |
| CC(C)C(=O)N[C@@H]1CCCN1C(=O)C=Cc1ccccc1 | 0.36 (inactive) | 0.473 | 1.99 | -1.68 (inactive) |
| COC(=O)C1=C2N(Cc3ccccc3)C(C)=C(C(=O)OC)[C@@H](c3ccccc3)N2C(=O)[C@](O)(C(=O)OC)C1 | 0.109 (inactive) and 0.0955 (inactive) | 0.23 and 0.64 | 0.166 and -0.0932 | -5.1 (inactive) and -1.13 (inactive) |
| C#CCCCON=C1C[C@@H](O)[C@@H](O)[C@@H]2[C@@H]3C(=O)N(C4CCCCC4)C(=O)[C@@H]3CC[C@H]12 | 0.57 (inactive) | 0.545 | 1.43 | 0.504 (inactive) |
| CO[C@@H]1COC(=O)[C@H](Cc2ccccc2)NC(=O)CC=C[C@@H](C)[C@H](OC)COC(=O)[C@@H](C)NC(=O)CC=C[C@H]1C | 0.219 (inactive) and 0.97 (inactive) | 0.499 and 0.535 | -0.446 and 0.677 | -0.525 (inactive) and -0.47 (inactive) |
| CO[C@H]1COC(=O)[C@H](C)NC(=O)CC=C[C@@H](C)[C@H](OC)COC(=O)CC=C[C@@H]1C | 0.195 (inactive) | 0.394 | 0.459 | -0.298 (inactive) |
| CC(C)=CCCC(C)=CCON=C1C[C@@H](O)[C@@H](O)[C@@H]2[C@@H]3C(=O)N([C@@H](C)c4ccccc4)C(=O)[C@@H]3CC[C@H]12 | 1.32 (inactive) | 0.105 | -0.12 | -0.414 (inactive) |
| CC(C)=NO[C@@H](C)c1cc(-c2c(C)cc(C)cc2C)no1 | -0.386 (inactive) | 0.303 | -0.876 | 0.387 (inactive) |
| CC(C)=NOC[C@@H](O)COCc1ccco1 | -0.651 (inactive) | 0.258 | 0.814 | -1.15 (inactive) |
| COC(=O)C1=C(C)N(Cc2ccccc2)[C@]23O[C@](C(=O)OC)(C(=O)N2[C@@H]1c1ccccc1)[C@H]1C(=O)N(c2ccccc2)C(=O)[C@H]13 | 0.229 (inactive) and 0.555 (inactive) | -0.275 and -0.308 | -0.391 and 1.02 | -2.26 (inactive) and -1.88 (inactive) |
| Cc1cc2c(nc1C)CCCN2CC(O)CN1CCCc2nc(-c3ccc(Br)cc3)ccc21 (configuration not stated) | 1.5 (inactive) and 4.73 (inactive) | 0.719 and 0.327 | -0.614 and 0.112 | -7.89 (inactive) and -7.9 (inactive) |
| C[C@@H]1CC[C@H]2C(=O)O[C@H](CN=[N+]=[N-])CN2[C@H]1c1ccc(Br)cc1 | -0.036 (inactive) and -0.0365 (inactive) | 0.183 and 0.186 | -2.02 and -0.068 | -1.98 (inactive) and -3.31 (inactive) |

Source: PubChem BioAssay
